Laboratory results from PubChem BioAssay (NCI).
About 79,000 compounds went through this panel and 15% of them were active in at least one assay; those are over-represented in the sample as a whole. Unmarked numbers belong to inactive results. The source made the active and inactive calls. Cut-off read from the data, not from the text of the source: active = growth inhibition above about 70%; inactive = the rest.

Assays:
[1] = NCI Yeast Anticancer Drug Screen. Data for the rad52 strain (AID 147);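 note: 0% = growth of vehicle-treated control cultures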; details: S. cerevisiae rad52 mutant growth inhibition, active compounds read high
How it was run: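 Genetically altered yeast (DNA damage repair defect) treated with compound; inhibition calculated relative to vehicle.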

[2] = NCI Yeast Anticancer Drug Screen. Data for the wt1 strain (AID 149);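 note: 0% = growth of vehicle-treated wt1 cultures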; details: S. cerevisiae wt1 strain (SPY 50644) growth inhibition, active compounds read high
How it was run: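 Compounds are added to wt1 yeast cultures. Growth is then measured. Inhibition is expressed relative to vehicle-treated controls.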

[3] = NCI Yeast Anticancer Drug Screen. Data for the rad50EPP+ strain (AID 151);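 note: 0% = growth of vehicle-treated control cultures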; details: S. cerevisiae rad50 mutant strain, active compounds read high
How it was run: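 Strain rad50EPP+; compound exposure; % growth inhibition vs vehicle.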

[4] = NCI Yeast Anticancer Drug Screen. Data for the mgt1 strain (AID 153); details: S. cerevisiae mgt1 mutant growth inhibition, active compounds read high
How it was run: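 Read-out: yeast growth inhibition vs vehicle control. Strain mgt1, drawn from a panel altered in DNA damage repair or cell cycle control.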

[5] = NCI Yeast Anticancer Drug Screen. Data for the rad50 strain (AID 155);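 note: 0% = growth of vehicle-only cultures of the same strain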; details: S. cerevisiae rad50 strain growth inhibition, active compounds read high
How it was run: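 Inhibition values express reduced yeast growth in compound-treated cultures relative to vehicle-treated controls.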

[6] = NCI Yeast Anticancer Drug Screen. Data for the mec2-1 strain (AID 157); details: S. cerevisiae mec2-1 strain, active compounds read high
How it was run: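 Cells of the genetically defined mec2-1 yeast strain are incubated with test compound. Inhibition of growth is calculated against vehicle-treated controls.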

[7] = NCI Yeast Anticancer Drug Screen. Data for the rad14 strain (AID 159);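 note: 0% = growth of vehicle-treated control cultures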; details: S. cerevisiae rad14 strain growth inhibition, active compounds read high
How it was run: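 A mutant yeast strain defective in DNA damage repair is treated with compound; inhibition of its growth is scored against untreated, vehicle-exposed cultures.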

[8] = NCI Yeast Anticancer Drug Screen. Data for the sgs1 mgt1 strain (AID 161);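 note: 0% = growth of cultures given vehicle only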; details: S. cerevisiae sgs1 mgt1 strain, active compounds read high
How it was run: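 Mutant yeast exposed to compound; growth scored against vehicle-only wells.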

[9] = NCI Yeast Anticancer Drug Screen. Data for the CLN2oe strain (AID 163);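 note: 0% = growth of vehicle-only control cultures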; details: S. cerevisiae CLN2oe strain, active compounds read high
How it was run: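 Strain altered in cell-cycle control, incubated with compound; growth compared to solvent-treated controls.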

[10] = NCI Yeast Anticancer Drug Screen. Data for the cln2 rad14 strain (AID 165);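 note: 0% = growth equal to vehicle treated cultures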; details: S. cerevisiae cln2 rad14 strain, active compounds read high
How it was run: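 The screen exposed genetically defined yeast (cln2 rad14) to test compounds and scored growth inhibition relative to vehicle-treated controls.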

[11] = NCI Yeast Anticancer Drug Screen. Data for the bub3 strain (AID 167); details: S. cerevisiae bub3 mutant strain, active compounds read high
How it was run: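 Steps: expose the mutant yeast strain to compound; grow alongside vehicle-treated cultures; measure growth; express inhibition against the vehicle cultures.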

[12] = NCI Yeast Anticancer Drug Screen. Data for the wt2 strain (AID 169);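 note: 0% = growth of vehicle-treated yeast cultures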; details: S. cerevisiae wt2 strain growth inhibition, active compounds read high
How it was run: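 Steps: yeast strain treated with compound; growth recorded; inhibition calculated relative to cultures given vehicle alone.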

[13] = NCI Yeast Anticancer Drug Screen. Data for the mlh1 strain (AID 171);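 note: 0% = growth of vehicle-treated control cultures of the same strain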; details: S. cerevisiae mlh1 strain growth inhibition, active compounds read high
How it was run: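 Yeast screen: mutant strain plus compound, growth scored against vehicle control wells.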

[14] = NCI Yeast Anticancer Drug Screen. Data for the sgs1 strain (AID 173);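 note: 0% = growth of vehicle-only control cultures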; details: S. cerevisiae sgs1 mutant, active compounds read high
How it was run: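 Inhibition of yeast growth served as the measure. The mutant strain was treated with each compound, and growth was normalised to cultures receiving vehicle alone.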

[15] = NCI Yeast Anticancer Drug Screen. Data for the mlh1 rad18 strain (AID 175); details: S. cerevisiae mlh1 rad18 strain growth inhibition, active compounds read high
How it was run: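 Compound-treated yeast growth, normalised to vehicle controls. Strain bears defined DNA repair mutations.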

[16] = NCI Yeast Anticancer Drug Screen. Data for the rad18 strain (AID 177); details: S. cerevisiae rad18 mutant growth inhibition, active compounds read high
How it was run: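 Inhibition values reflect reduced yeast growth compared with vehicle-treated controls, using a strain engineered with a DNA damage repair defect.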

[17] = at 5.0 µM (retest, dose inferred, filed as 0.5)
[18] = at 50.0 µM (retest, dose inferred, filed as 5.0)

## CC1=CCC(C(C)(C)c2ccc(O)cc2)CC1 (stereo not given)
[1]; at 1.2 µM
  growth inhibition: 4%
[1]; at 3.7 µM
  growth inhibition: -12%
[1]; at 11.0 µM
  growth inhibition: -11%
[1]; at 33.0 µM
  growth inhibition: 96% (active)
[1]; at 100.0 µM
  growth inhibition: 97% (active)
[2]; at 1.2 µM
  growth inhibition: -16%
[2]; at 3.7 µM
  growth inhibition: -18%
[2]; at 11.0 µM
  growth inhibition: -39%
[2]; at 33.0 µM
  growth inhibition: 97% (active)
[2]; at 100.0 µM
  growth inhibition: 98% (active)
[3]; at 1.2 µM
  growth inhibition: -10%
[3]; at 3.7 µM
  growth inhibition: -4%
[3]; at 11.0 µM
  growth inhibition: -25%
[3]; at 33.0 µM
  growth inhibition: 27%
[3]; at 100.0 µM
  growth inhibition: 78% (active)
[4]; at 1.2 µM
  growth inhibition: 35%
[4]; at 3.7 µM
  growth inhibition: 10%
[4]; at 11.0 µM
  growth inhibition: -23%
[4]; at 33.0 µM
  growth inhibition: 97% (active)
[4]; at 100.0 µM
  growth inhibition: 97% (active)
[5]; at 1.2 µM
  growth inhibition: -6%
[5]; at 3.7 µM
  growth inhibition: -8%
[5]; [17]
  growth inhibition: 35%
[5]; at 11.0 µM
  growth inhibition: -26%
[5]; at 33.0 µM
  growth inhibition: 96% (active)
[5]; [18]
  growth inhibition: 65%
[5]; at 50.0 µM
  growth inhibition: 91.8% (active)
[5]; at 100.0 µM
  growth inhibition: 97% (active)
[6]; at 1.2 µM
  growth inhibition: -20%
[6]; at 3.7 µM
  growth inhibition: -19%
[6]; [17]
  growth inhibition: 52%
[6]; at 11.0 µM
  growth inhibition: -40%
[6]; at 33.0 µM
  growth inhibition: 93% (active)
[6]; [18]
  growth inhibition: 73% (active)
[6]; at 50.0 µM
  growth inhibition: 93.5% (active)
[6]; at 100.0 µM
  growth inhibition: 98% (active)
[7]; at 1.2 µM
  growth inhibition: -8%
[7]; at 3.7 µM
  growth inhibition: -18%
[7]; at 11.0 µM
  growth inhibition: -39%
[7]; at 33.0 µM
  growth inhibition: 97% (active)
[7]; at 100.0 µM
  growth inhibition: 98% (active)
[8]; [17]
  growth inhibition: 7%
[8]; [18]
  growth inhibition: 97% (active)
[9]; at 1.2 µM
  growth inhibition: 15%
[9]; at 3.7 µM
  growth inhibition: 19%
[9]; at 11.0 µM
  growth inhibition: -17%
[9]; at 33.0 µM
  growth inhibition: 97% (active)
[9]; at 100.0 µM
  growth inhibition: 97% (active)
[10]; [17]
  growth inhibition: 37%
[10]; [18]
  growth inhibition: 98% (active)
[11]; at 1.2 µM
  growth inhibition: 7%
[11]; at 3.7 µM
  growth inhibition: 4%
[11]; [17]
  growth inhibition: 39%
[11]; at 11.0 µM
  growth inhibition: -4%
[11]; at 33.0 µM
  growth inhibition: 96% (active)
[11]; [18]
  growth inhibition: 97% (active)
[11]; at 100.0 µM
  growth inhibition: 97% (active)
[12]; at 1.2 µM
  growth inhibition: -41%
[12]; at 3.7 µM
  growth inhibition: -24%
[12]; at 11.0 µM
  growth inhibition: -44%
[12]; at 33.0 µM
  growth inhibition: 93% (active)
[12]; at 100.0 µM
  growth inhibition: 97% (active)
[13]; at 1.2 µM
  growth inhibition: 10%
[13]; at 3.7 µM
  growth inhibition: 9%
[13]; at 11.0 µM
  growth inhibition: -10%
[13]; at 33.0 µM
  growth inhibition: 96% (active)
[13]; at 100.0 µM
  growth inhibition: 98% (active)
[14]; at 1.2 µM
  growth inhibition: 2%
[14]; at 3.7 µM
  growth inhibition: -17%
[14]; at 11.0 µM
  growth inhibition: -28%
[14]; at 33.0 µM
  growth inhibition: 96% (active)
[14]; at 100.0 µM
  growth inhibition: 97% (active)
[15]; [17]
  growth inhibition: 32%
[15]; [18]
  growth inhibition: 63%
[15]; at 50.0 µM
  growth inhibition: 91.8% (active)
[16]; at 1.2 µM
  growth inhibition: -6%
[16]; at 3.7 µM
  growth inhibition: -7%
[16]; at 11.0 µM
  growth inhibition: -5%
[16]; at 33.0 µM
  growth inhibition: 96% (active)
[16]; at 100.0 µM
  growth inhibition: 97% (active)

## NC(N)=N/N=C/c1cc(Cl)cc(Cl)c1O
[1]; at 1.2 µM
  growth inhibition: 5%
[1]; at 3.7 µM
  growth inhibition: 4%
[1]; at 11.0 µM
  growth inhibition: 21%
[1]; at 33.0 µM
  growth inhibition: 51%
[1]; at 100.0 µM
  growth inhibition: 98% (active)
[2]; at 1.2 µM
  growth inhibition: -14%
[2]; at 3.7 µM
  growth inhibition: -19%
[2]; at 11.0 µM
  growth inhibition: -29%
[2]; at 33.0 µM
  growth inhibition: 1%
[2]; at 100.0 µM
  growth inhibition: 95% (active)
[3]; at 1.2 µM
  growth inhibition: 19%
[3]; at 3.7 µM
  growth inhibition: 49%
[3]; at 11.0 µM
  growth inhibition: 50%
[3]; at 33.0 µM
  growth inhibition: 60%
[3]; at 100.0 µM
  growth inhibition: 74% (active)
[4]; at 1.2 µM
  growth inhibition: 18%
[4]; at 3.7 µM
  growth inhibition: 17%
[4]; at 11.0 µM
  growth inhibition: 33%
[4]; at 33.0 µM
  growth inhibition: 88% (active)
[4]; at 100.0 µM
  growth inhibition: 99% (active)
[5]; at 1.2 µM
  growth inhibition: -15%
[5]; at 3.7 µM
  growth inhibition: -7%
[5]; [17]
  growth inhibition: 63%
[5]; at 11.0 µM
  growth inhibition: 4%
[5]; at 33.0 µM
  growth inhibition: 46%
[5]; [18]
  growth inhibition: 95% (active)
[5]; at 50.0 µM
  growth inhibition: 79.7% (active)
[5]; at 100.0 µM
  growth inhibition: 97% (active)
[6]; at 1.2 µM
  growth inhibition: -29%
[6]; at 3.7 µM
  growth inhibition: -18%
[6]; [17]
  growth inhibition: 73% (active)
[6]; at 11.0 µM
  growth inhibition: -21%
[6]; at 33.0 µM
  growth inhibition: 23%
[6]; [18]
  growth inhibition: 96% (active)
[6]; at 50.0 µM
  growth inhibition: 61.9%
[6]; at 100.0 µM
  growth inhibition: 98% (active)
[7]; at 1.2 µM
  growth inhibition: -8%
[7]; at 3.7 µM
  growth inhibition: 1%
[7]; at 11.0 µM
  growth inhibition: 12%
[7]; at 33.0 µM
  growth inhibition: 72% (active)
[7]; at 100.0 µM
  growth inhibition: 98% (active)
[8]; [17]
  growth inhibition: 4%
[8]; [18]
  growth inhibition: 98% (active)
[9]; at 1.2 µM
  growth inhibition: 15%
[9]; at 3.7 µM
  growth inhibition: 23%
[9]; at 11.0 µM
  growth inhibition: 21%
[9]; at 33.0 µM
  growth inhibition: 33%
[9]; at 100.0 µM
  growth inhibition: 93% (active)
[10]; [17]
  growth inhibition: 54%
[10]; [18]
  growth inhibition: 93% (active)
[11]; at 1.2 µM
  growth inhibition: -7%
[11]; at 3.7 µM
  growth inhibition: -6%
[11]; [17]
  growth inhibition: 46%
[11]; at 11.0 µM
  growth inhibition: 4%
[11]; at 33.0 µM
  growth inhibition: 49%
[11]; [18]
  growth inhibition: 96% (active)
[11]; at 100.0 µM
  growth inhibition: 97% (active)
[12]; at 1.2 µM
  growth inhibition: -49%
[12]; at 3.7 µM
  growth inhibition: -40%
[12]; at 11.0 µM
  growth inhibition: -30%
[12]; at 33.0 µM
  growth inhibition: 30%
[12]; at 100.0 µM
  growth inhibition: 97% (active)
[13]; at 1.2 µM
  growth inhibition: 12%
[13]; at 3.7 µM
  growth inhibition: 9%
[13]; at 11.0 µM
  growth inhibition: 21%
[13]; at 33.0 µM
  growth inhibition: 68%
[13]; at 100.0 µM
  growth inhibition: 98% (active)
[14]; at 1.2 µM
  growth inhibition: -12%
[14]; at 3.7 µM
  growth inhibition: -14%
[14]; at 11.0 µM
  growth inhibition: -1%
[14]; at 33.0 µM
  growth inhibition: 37%
[14]; at 100.0 µM
  growth inhibition: 98% (active)
[15]; [17]
  growth inhibition: 55%
[15]; [18]
  growth inhibition: 97% (active)
[15]; at 50.0 µM
  growth inhibition: 58.2%
[16]; at 1.2 µM
  growth inhibition: -8%
[16]; at 3.7 µM
  growth inhibition: -11%
[16]; at 11.0 µM
  growth inhibition: -6%
[16]; at 33.0 µM
  growth inhibition: 49%
[16]; at 100.0 µM
  growth inhibition: 95% (active)
